Vif inh: HIV Vif inhibition. HEK293T cells, Vif self-association by quenched fluorescence, imaging, 24 h. inhibition, % at 7.49 µM. 340,000 tested, 0.35% active. AID 602346; in the data active means inhibition above about 50%, passing the limit was not always enough; inconclusive means no clear call, values can overlap the other calls; inactive means below about 31%
HSF1 inh: HSF1 inhibition; 300,000 tested, 0.77% active; activity change, negative = inhibition, % at 7.5 µM (by protocol); NIH3T3-HGL HSE-luciferase, MG132-induced, luminescence 8 h; hits give low values;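 active means more than half of replicate wells show activity change below -50%, luminescence cut by over half; inconclusive means some wells, but at most half, below -50%; inactive means no replicate well below -50%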;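 further: luciferase reports HSF-1 transcriptional activity via heat shock element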
HSF-1 act: increases HSF-1 driven luciferase reporter signal. 300,000 tested, 1.7% active. activation, % at 9 µM. NIH3T3-HGL HSF-1 luciferase reporter, MG132, 8 h; 100% = twice DMSO control signal;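 active means mean replicate activation of at least 50% with a set share of replicates each reaching 50%; inconclusive means only one of those two conditions met; inactive means mean below 50% and too few replicates reaching it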
esBAF inh: inhibitors of esBAF chromatin remodeling in mouse ES cells; Bmi1-luciferase knock-in reporter, 24 h; 100% = twice the neutral-well signal; AID 602393; 350,000 tested, 2% active; reporter increase, % at 12.5 µM; in the data active means activation above about 40%; inconclusive means no clear call, values can overlap the other calls;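 further: a rise in the Bmi1 reporter signal indicates esBAF inhibition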
Hits are given with their value; - = inactive; ? = inconclusive; . = not tested or not shown. Compounds with a hit are over-represented: about 3.4% of the library has one in this group of screens.

SMILES	Vif inh	HSF1 inh	HSF-1 act	esBAF inh
COCC1CCN(C(=O)c2oc3c(F)cccc3c2C)C1 (stereo unspecified)	-	-	-	-
COc1cc(C(=O)Sc2ccc(Cl)cc2)cc(OC)c1OC	-	-	79	-
CC(C)(C)c1cc(C(=O)Nc2ccccc2)ccn1	-	-	-	-
COc1ccc(-c2nc(CCl)cs2)cc1OC	-	-	-	-
C[C@@H]1CCCCO[C@@H](CN(C)C(=O)C2CCCCC2)[C@H](C)CN([C@@H](C)CO)C(=O)c2cc(NS(C)(=O)=O)ccc2O1	.	.	.	-
COc1ccc(CN(C)C[C@H]2Oc3ccc(NC(=O)Nc4ccc(F)cc4)cc3C(=O)N([C@@H](C)CO)C[C@@H]2C)cc1	.	.	.	-
CCC(=O)n1nc(-c2ccco2)nc1SCc1ccccc1	-	-	-	-
CN1CCN(CC(=O)n2c3c(c4ccccc42)CCCC3)CC1	-	-64	-	-
Cc1cnc(C(=O)Nc2ccccc2F)cn1	-	-	-	.
Cc1c(C(=O)Nc2ccc(Cl)cn2)oc2ccccc12	-	-	-	45.3
CCOC(=O)c1cc(-c2ccccc2)sc1NC(=O)COC(=O)c1cccc(S(N)(=O)=O)c1	55	-	-	.
Cc1ccc(O)c(NC(=O)CSc2n[nH]c(-c3ccccc3)n2)c1	-	-	109.3	-
CN(NC1OC(=O)c2ccccc21)c1ccc(Cl)cc1[N+](=O)[O-] (stereo unspecified)	-	-	-	-
Cc1onc(-c2ccccc2Cl)c1C(=O)N1CCCC1	-	-	-	-
Cc1ccc(Nc2nc(N)nc(CSc3nc(C)cc(C)n3)n2)cc1	.	-	-	-
C[C@@H]1CN([C@H](C)CO)C(=O)c2cc(NC(=O)Cc3ccccc3)ccc2O[C@@H]1CN(C)Cc1ccc2c(c1)OCO2	.	.	.	-
CCCC(=O)N1CCN(c2nc3ccc(CC)cc3s2)CC1	-	-	-	-
Cc1ccc(C(=O)NNC(=O)c2ccco2)cc1	.	-	-	51
Cc1ccc(CN2CN(S(=O)(=O)c3cccs3)c3nc4ccccc4nc32)cc1	-	-	-	70
COc1cc(-n2nc(C)c3c2OC(N)=C(C#N)C3c2ccccc2)c(Cl)c(Br)c1O (stereo unspecified)	-	-	78	-
COc1ccc(S(=O)(=O)NCC2CCCN(C(=O)C3CCCC3)C2)cc1 (stereo unspecified)	-	-62	-	.
COc1cccc(NC(=O)N[C@@H]2CC[C@@H](CC(=O)Nc3ccccc3)O[C@H]2CO)c1	.	.	.	-
CC(C)c1ccc(/C=N/NC(=O)CCNC(=O)c2ccccc2)cc1	-	-	-	62
N#C/C(=C\c1c[nH]c2ccccc12)C(=O)NC1CC1	-	-	-	71
N#C/C(=C/c1ccc(N2CCCCCC2)o1)c1ccc(Cl)cc1	-	-	93	-
SMILES	Vif inh	HSF1 inh	HSF-1 act	esBAF inh
COc1ccccc1NC(=O)Nc1ccc(C(N)=O)cc1	-	-	-	.
O=C(O)CC(Cc1ccc(Br)cc1)C(=O)O (stereo unspecified)	.	-76	-	-
COc1ccc(S(=O)(=O)NC2(C(F)(F)F)NC(=O)N(CCc3ccccc3)C2=O)cc1 (stereo unspecified)	55	-	-	-
COc1ccc(-c2cc(C(=O)Nc3ccccc3SC)no2)cc1OC	-	-	-	-
S=c1nc(NCCc2ccccc2Cl)c2ccccc2[nH]1	-	-	-	41
CCCN1C[C@@H](C)[C@@H](OC)CN(C)C(=O)c2cc(NC(=O)Nc3ccccc3F)ccc2OC[C@@H]1C	.	.	.	-
CN1CCN(C(=O)C[C@@H]2CC[C@@H]3[C@H](COC[C@H](O)CN3Cc3cccc(-c4ccncc4)c3)O2)CC1	.	.	.	-
O=C(Nc1ccccc1Br)c1ccc(N2CCCC2=O)cc1	-	-	-	55.1
CN(C(=O)CSc1nc2ccccc2c(=O)n1-c1ccccc1F)C1CCS(=O)(=O)C1 (stereo unspecified)	62	.	.	-
CCC(=O)Nc1nnc(-c2cccs2)s1	-	-	-	.
COc1ccc(/C=C(\CC(=O)O)c2nc3ccccc3o2)cc1	-	-	-	69.4
CCOC(=O)C1=C(C)NC(C)=C(C(=O)OCC)C1/C=C/c1ccccc1OC	.	-	67	-
Cc1ccccc1C(=O)NC[C@@H]1CCCN2CCCC[C@H]12	-	-56.1	-	-
CCCn1c(N)c(Sc2ccc(C)cc2)c(=O)n(CCC)c1=O	-	-	72.8	.
Cc1nn(-c2ccccc2)c2nc(N)c(C#N)c(-c3ccc(C(C)(C)C)cc3)c12	-	-	-	-
CC(=Nc1ccc(O)cc1)c1sc2ccccc2c1O	-	-	-	.
Cc1nn(CC(=O)N2c3ccccc3NC(=O)C2(C)C)c(C)c1[N+](=O)[O-]	-	-	-	.
CCOc1ccc(NC(=O)c2ccc3c(=O)n(-c4ccc(OC)cc4OC)c(=S)[nH]c3c2)cc1	-	-81	-	-
Nn1c(Cc2ccccc2F)nnc1SCn1nnc2ccccc2c1=O	-	-	-	-
Cc1ccc2nc(SCn3nnc4ccccc4c3=O)[nH]c2c1	-	-	?	.
c1ccc2sc(N3CCCCC3)nc2c1	-	.	.	49
CC(C)=CC(=O)Nc1ccc(Br)cc1	-	-	-	66
CCOC(=O)c1nnc(-c2ccc(C)cc2)nc1Sc1cccc(Cl)c1	-	-	-	.
COc1ccccc1-c1noc(-c2cc(OC)c(OC)c(OC)c2)n1	-	-	-	-
C[C@@H]1CN([C@H](C)CO)C(=O)c2cc(NC(=O)CCC(F)(F)F)ccc2O[C@@H]1CN(C)C(=O)Nc1ccc(C(F)(F)F)cc1	.	.	.	-
SMILES	Vif inh	HSF1 inh	HSF-1 act	esBAF inh
CCN(Cc1ccncc1)C(=O)c1cc(Br)cc(Br)c1O	-	-	51.1	-
c1ccc(Cn2nnc(-c3ccccc3)n2)cc1	-	-	-	44.2
COc1cc(NC(=O)C2=C(N3CCOCC3)/C(=C/c3ccc(Cl)cc3)CC2)cc(OC)c1OC	-	-	-	.
Cc1ccc(S(=O)(=O)Nc2ccc3c(c2)CC(=O)N([C@H](C)CO)C[C@@H](C)[C@H](CN(C)C(=O)NC(C)C)O3)cc1	.	.	.	-
CCOc1ccc(-c2nc(CSc3nnc(N)s3)cs2)cc1OC	-	-	-	47
Cc1cc(C)nc(NNC2=CC(=[N+]3CCCCC3)CC(C)(C)C2)n1	-	-71	-	.
C[C@H]1CN([C@@H](C)CO)C(=O)c2cc(C#CC(C)(C)O)cnc2O[C@H]1CN(C)Cc1cccc(F)c1	.	.	.	-
COc1ccc(S(=O)(=O)N[C@@H]2C=C[C@H](CC(=O)NCCc3ccncc3)O[C@@H]2CO)cc1	.	.	.	-
Cc1ccc(NC(=O)CN2C(=O)NC(C)(CCc3ccccc3)C2=O)cc1 (stereo unspecified)	-	-	-	-
CCCNC(=O)C[C@@H]1C[C@H]2c3cc(NC(=O)Nc4ccc(F)cc4)ccc3O[C@H]2[C@@H](CO)O1	.	.	.	-
O=C(Nc1ncc(Cc2ccccc2)s1)c1cccs1	-	-	55	-
CC(=O)c1sc(Nc2nc3ccc(F)cc3s2)nc1C	.	-	81.9	.
Cc1cc(C)c2cc(CN(CCN(C)C)C(=O)Nc3ccccc3Cl)c(=O)[nH]c2c1	-	-50	-	.
CCCNC(=O)[C@@H]1[C@@H](CO)[C@@H]2Cn3c(ccc(C4=CCCC4)c3=O)[C@H]1N2C(=O)CC1CC1	.	.	.	-
CN(C)/C=C1\C(=O)N(c2ccc([N+](=O)[O-])cc2)N=C1c1ccccc1	-	-	-	52.6
CCOc1ccc(NC(=S)N(Cc2ccc(N(C)C)cc2)Cc2ccco2)cc1	-	-	-	.
CC1CC(C)CN(c2ncnc3c2cnn3-c2ccc(Cl)cc2)C1 (stereo unspecified)	-	-52.0	-	-

Screens as filed in PubChem BioAssay.
